# Data reported in PubChem BioAssay AID1321 (The Scripps Research Institute Molecular Screening Center, 2008).
# “And” between values parts separate entries of the source, which are not always exact repeats. Equal entries are not always repeated. Hit rate of the full screen: of about 220,000 compounds, about 2,600 (1.2%) were called active.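 How the source made its calls: active means activation above the mean of all tested compounds plus 3 SD, set per screening run (cut at about 8.8% in these data); inactive means the rest.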 Many of the other results were omitted from the sample, so actives are more common in it than they were. Some compounds were tested as several samples or in several runs, with calls that do not always agree.
# Target: Wee1-like protein kinase (Homo sapiens) (UniProt P30291)
# Assay: compounds stabilizing Wee1-luciferase fusion – cell-based, HeLa, Wee1K328M-luciferase, luminescence, primary screen (AID 1321);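 further: cells exposed to compound for 20 h before luminescence read; 0% = DMSO alone and 100% = MG132 at 30 µM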
# Details: HeLa Luc-Wee1K328M stability, at 5 µM, stronger effect = higher value, 100% = proteasome inhibitor MG132 effect
row,Compound,reporter increase
1,CCOC(=O)C1CCN(C(=O)Nc2ccc(C)c(Cl)c2)CC1,3.42% (inactive)
2,CC(C)CNC(=O)CC(NCC(C)C)C(=O)O (stereo unspecified),-0.85% (inactive)
3,CCC(C)Cn1c(O)cc2nn(-c3nc4ccccc4s3)c(=O)c-2c1C (stereo unspecified),-4.96% (inactive)
4,COc1ccc(CCN2C(=O)C3CC=C(C)CC3C2=O)cc1OC (stereo unspecified),5.14% (inactive)
5,CC(=O)OCCOCn1cnn2c(=O)c(Br)c(C)nc12,5.31% (inactive)
6,Cn1c(CSCC(=O)Nc2ccccc2)nnc1SCc1ccccc1,-1.68% (inactive)
7,CCN(CC(=O)Nc1cccc(S(N)(=O)=O)c1)Cc1nc2ccccc2c(=O)[nH]1,-3.31% (inactive)
8,COc1ccc(CN2C(=O)CC(Cc3ccc(C)cc3)C2=O)cc1OC (stereo unspecified),10.8% (active)
9,Cc1cc(CO)nn1-c1ccc([N+](=O)[O-])cc1,-1.77% (inactive)
10,C=CCN(C(=O)Nc1ccc2c(c1)nc(C)n2C)c1ccccc1,-1.11% (inactive)
11,O=C(NC1C2CC3CC(C2)CC1C3)c1ccc(N2CCNCC2)c([N+](=O)[O-])c1 (stereo unspecified),-0.74% (inactive)
12,Cc1cc(=O)oc2cc(OCCC[n+]3ccccc3)ccc12,-1.76% (inactive)
13,O=C(N/N=C/c1ccc2c(c1)OCO2)C(=O)N1CCCC1,2.71% (inactive)
14,COc1ccc(CCNC(=O)COC(=O)C2CCCCC2)cc1,-1.3% (inactive)
15,COc1ccc(N2CCN(C(c3cc4ccc(C)cc4[nH]c3=O)c3nnnn3C3CCCC3)CC2)cc1 (stereo unspecified),0.68% (inactive)
16,Cn1c(SCC(=O)N/N=C/c2ccc(O)c(O)c2)nc2ccccc21,3.18% (inactive)
17,c1ccc(CN=C2Nc3ccccc3CS2)nc1,10.7% (active)
18,NC(=O)Cc1ccc2c(c1)[nH]c1ccccc12,0.52% (inactive)
19,Cc1ccc(NC(=O)CS(=O)CC(=O)N(c2ccccc2)C(C)C(=O)NC2CCCC2)cc1 (stereo unspecified),10.2% (active)
20,CC1CCN(Cc2nc(-c3ccc(Cl)cc3)no2)CC1,8.97% (active)
21,CC(=O)c1ccc(NC(=O)C2CC(=O)Nc3nc4ccccc4n32)cc1 (stereo unspecified),11.6% (active)
22,CN(CCC1CCOCC1)Cc1cn[nH]c1-c1ccc(-c2ccccc2)cc1,-2.58% (inactive)
23,CCOc1ccc(CNC(=O)C2CCC(=O)N2C2CCCC2)cc1OC (stereo unspecified),-2.75% (inactive)
24,CCS(=O)(=O)N1CCC(C(=O)N2CCN(c3ccccc3)CC2)CC1,-1.23% (inactive)
25,O=C(CCCCCN1C(=O)c2cccc3cccc(c23)C1=O)NCc1ccco1,-0.37% (inactive)
26,CCN(CC(=O)NC(=O)NCc1ccccc1)Cc1nc2ccccc2c(=O)[nH]1,10.5% (active)

row,Compound,reporter increase
1,O=C(CCl)Nc1ccc(Sc2ccc(NC(=O)CCl)cc2)cc1,-0.49% (inactive)
2,CC(C)Oc1ccc(C(=O)Nc2cc(=O)n(C)c(=O)n2C)cc1,11% (active)
3,CCOC(=O)c1c(C)oc2cc(Br)c(OCC(N)=O)cc12,8.52% (inactive)
4,Cn1c(=O)c2c(nc(N3CCCCCC3)n2CC(=O)c2ccc(Br)cc2)n(C)c1=O,-1.77% (inactive)
5,Cc1cccc(NC(=O)CSc2nnc(CCCCCNC(=O)OC(C)(C)C)o2)c1C,-2.16% (inactive)
6,COC(=O)CC1=NN(c2nc(C)cc(C)n2)C(=O)C1,15.3% (active)
7,O=C(N/N=C/c1coc2ccccc2c1=O)c1cc2ccccc2o1,2.23% (inactive)
8,O=C(CC1CCCCC1)NCc1ccco1,0.37% (inactive)
9,O=C(Nc1cccnc1)c1cc([N+](=O)[O-])ccc1Cl,-1.81% (inactive)
10,COc1ccc(C(=O)N/N=C(\C)CC(=O)Nc2ccc(Cl)cn2)cc1,0.12% (inactive)
11,CC(C)=C1SC(N2CCN(c3ccc(C)c(Cl)c3)CC2)=NC1=O,-2.39% (inactive)
12,COc1ccc(CC(=O)N/N=C(\C)c2ccccn2)cc1,3.82% (inactive)
13,CC(CNS(=O)(=O)c1ccc(Br)cc1)CN(C)C (stereo unspecified),-0.62% (inactive)
14,CCCCC(CC)CNC(=O)CCCCn1c(=O)[nH]c2ccsc2c1=O (stereo unspecified),20% (active)
15,NC1=NC(=O)C(Cc2cccc(Cl)c2Cl)S1 (stereo unspecified),9.04% (active)
16,Brc1ccc(-c2noc(-c3ccccc3)n2)o1,0.13% (inactive)
17,CCN(CC)CCOc1ccc2c(c1)C(=NNC(=O)c1ccccn1)c1cc(OCCN(CC)CC)ccc1-2,13% (active)
18,CC(C)(C)NC(=O)CN(C(=O)c1csnn1)c1ccccc1-c1ccccc1,10.2% (active)
19,COCc1cc(=O)oc2cc(NS(=O)(=O)c3ccc(C)cc3)ccc12,5.18% (inactive)
20,CCN(CC(=O)NC1CCS(=O)(=O)C1)S(=O)(=O)c1ccccc1 (stereo unspecified),-0.95% (inactive)
21,COc1ccc(-c2cc(C(=O)NCCCn3ccnc3)no2)cc1,-0.75% (inactive)
22,CC(C)Oc1ccc(C(=O)NC(C)(C)CO)cc1,-0.33% (inactive)
23,O=c1ccnc(Nc2ccc(Cl)cc2)[nH]1,1.16% (inactive)
24,Cc1ccc(N2CCN(S(=O)(=O)N(C)C)CC2)cc1Cl,13.4% (active)
25,CCn1c(C(C)NC(=O)c2ccc(C)cc2)n[nH]c1=S (stereo unspecified),-0.98% (inactive)
26,Cn1ncc(Br)c1C(=O)NCc1cccs1,20.9% (active)

row,Compound,reporter increase
1,CSCCC(Nc1nc2ccccc2s1)C(=O)O (stereo unspecified),1.41% (inactive)
2,C/C(=N\Nc1cccc(C(=O)O)c1)c1ccc2c(c1)Nc1ccccc1S2,2.58% (inactive)
3,COc1ccc(Cc2cc(-c3ccc(F)cc3)n[nH]c2=O)cc1,-0.9% (inactive)
4,COc1cccc2sc(NNC(=O)c3nc4ccccc4s3)nc12,1.43% (inactive)
5,Cc1nnc(SCC(=O)N2c3ccccc3C(C)(c3ccc(Cl)cc3)CC2(C)C)s1 (stereo unspecified),11.3% (active)
6,CN(c1cccc(NC(=O)Nc2ccc(Cl)cc2)c1)S(C)(=O)=O,4.1% (inactive)
7,COc1ccc(CNC(=O)CCC(=O)Nc2nnc(C(C)C)s2)cc1,0.8% (inactive)
8,CC(=O)c1cc(C#N)c(SCC(=O)Nc2nccs2)nc1C,8.83% (active)
9,Cc1cc(C)c2c(n1)nn1c(N3CCOCC3)cc(C)nc21,-0.28% (inactive)
10,CC1(C)CC(N2CCN(C(c3ccccc3)c3ccccc3)CC2)=CC(=[N+]2CCCCC2)C1,-0.62% (inactive)
11,CN(C)CCCCCN(C)Cc1cc2ccccc2o1,9.64% (active)
12,Cc1ccc(NC(=O)/C(=C\c2ccccc2)NC(=O)c2ccco2)cc1,2.36% (inactive)
13,Cc1coc2cc3oc(=O)c(CCC(=O)O)c(C)c3cc12,5.73% (inactive)
14,CC(=O)Nc1ccc(S(=O)(=O)Nc2nc(-c3ccc(C(C)(C)C)cc3)cs2)cc1,3.64% (inactive)
15,Cc1nnsc1C(=O)N/N=C/c1ccccc1Cl,2.61% (inactive)
16,CC(=O)Nc1ccc(NC(=S)NC(=O)/C=C/c2ccccc2)cc1,-3.02% (inactive)
17,c1cnc(Nc2nc(-c3ccc4ccccc4c3)cs2)nc1,-0.11% (inactive)
18,CN(Cc1nc(-c2cnccn2)no1)Cc1n[nH]c2c1CCCCC2,-0.67% (inactive)
19,Cc1ccsc1/C=N/n1c(=S)[nH]nc(C)c1=O,11.5% (active)
20,CCOC(=O)c1cc(Sc2ccccc2N)cc(C(=O)OCC)n1,-2.91% (inactive)
21,CCCCOC(=O)c1ccc(NC(c2ccc(C)cc2)P(=O)(OC)OC)cc1 (stereo unspecified),8.49% (inactive)
22,CC(C)CNC(=O)/C=C/C(=O)O,31.4% (active) and -2.62% (inactive)
23,O=C(O)c1cccc2c1C(=O)N(C1CCCCC1)C2,-0.13% (inactive)
24,COc1ccccc1NC(=O)c1cc(Cl)nc2ccccc12,0.15% (inactive)
25,COc1ccc(NS(=O)(=O)c2ccc(Oc3c(C#N)cccc3C#N)cc2)cc1,-2.73% (inactive)
26,Cc1cc(C)c(C)c(S(=O)(=O)N[C@@H](C)C(=O)OC(C)C(=O)NC(N)=O)c1C (stereo partly specified),-2.95% (inactive)

row,Compound,reporter increase
1,OC(c1ccccc1)C(CN1CCOCC1)c1ccccc1 (stereo unspecified),0.23% (inactive)
2,CCOc1ccc(N2C(=O)CC(N(CCc3ccc(OC)c(OC)c3)C(=S)Nc3ccccc3)C2=O)cc1 (stereo unspecified),10.8% (active)
3,O=C(N/N=C/c1ccco1)c1ccc(NC(=O)C2CC2)cc1,1.48% (inactive)
4,CCOC(=O)C1CCN(C(=O)C2CCN(S(=O)(=O)c3c(C)noc3C)CC2)CC1,-0.61% (inactive)
5,CC(C)(C)c1ccc(/C=C/C(=O)NC2CCS(=O)(=O)C2)cc1 (stereo unspecified),2.93% (inactive)
6,Cc1cc(C(F)(F)F)c(C#N)c(SCC(=O)NC2CC2)n1,-3.28% (inactive)
7,COc1ccc(NC(=S)Nc2ccccc2Cl)cn1,4.13% (inactive)
8,O=P(O)(CN1CCCCCC1)C1Cc2ccccc2C1,2.27% (inactive)
9,CCC(C)NC(=O)C1c2ccccc2Oc2ccccc21 (stereo unspecified),2.05% (inactive)
10,CCN(CCCNC(=O)CCn1c(=O)[nH]c2ccsc2c1=O)c1ccccc1,4.65% (inactive)
11,Cc1[nH]n(C)c(=O)c1N=Nc1ccc(S(C)(=O)=O)cc1,1.89% (inactive)
12,O=C(NNS(=O)(=O)Cc1ccccc1)c1ccc([N+](=O)[O-])cc1,-1.88% (inactive)
13,CCCCN(CCCC)CC(O)Cn1c2ccccc2c(=O)c2ccccc21 (stereo unspecified),0.32% (inactive)
14,Cc1ccc(-c2nc3ccccc3[nH]2)cc1N,0.78% (inactive)
15,Cc1cccc(-[n+]2c(-c3cccc(Br)c3)[nH]c3nc4ccccc4nc32)c1,1.73% (inactive)
16,Nc1cccc(S(=O)(=O)Nc2ccc(SC(F)F)cc2)c1,-0.8% (inactive)
17,CCn1c(-c2ccncc2)n[nH]c1=S,1.46% (inactive)
18,Cc1onc(NC(=O)c2ccc([N+](=O)[O-])o2)c1Br,0.61% (inactive)
19,O=C(c1ccc(=O)oc1)N1CCC(C(O)(c2ccccc2)c2ccccc2)CC1,4.74% (inactive)
20,O=C(O)C#Cc1cccc2ccccc12,6.16% (inactive)
21,COc1ccc2nc(Nc3nc4ccc(NC(C)=O)cc4s3)sc2c1,10.4% (active)
22,O=C(CSc1ccc(/C=N/NC(=O)c2cccc(F)c2)o1)Nc1ccccc1,9.46% (active)
23,Cc1nnc(SCC(=O)N2CCc3ccccc3C2)s1,-1.25% (inactive)
